Assay outcomes deposited in PubChem BioAssay by The Scripps Research Institute Molecular Screening Center.
In the library only some 3.5% were active in any assay of this set; here they are far more common.
GPR151 activ: activators of human GPR151, primary screen, cell-based, PathHunter beta-arrestin, luminescence | G-protein coupled receptor 151 (Homo sapiens), Q8TDV0 | PathHunter beta-arrestin GPR151 cells | activation, % at 11.2 µM | hit rate 1% among 650,000 | AID 1508602, 2020; in the data active = activation above about 4.9%;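 note: 0% = median of compound wells and 100% = cells with positive control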
MITF primary: MITF inhibitors, primary screen, biochemical, AlphaScreen, human | hit rate 0.91% among 650,000 | AlphaScreen MITF homodimerization, bead proximity signal | Microphthalmia-associated transcription factor (Homo sapiens), O75030 | inhibition, % at 2.6 µM; in the data active = inhibition above about 50%;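 note: 0% = vehicle wells with protein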
Target sequence (O75030 whole entry, looked up): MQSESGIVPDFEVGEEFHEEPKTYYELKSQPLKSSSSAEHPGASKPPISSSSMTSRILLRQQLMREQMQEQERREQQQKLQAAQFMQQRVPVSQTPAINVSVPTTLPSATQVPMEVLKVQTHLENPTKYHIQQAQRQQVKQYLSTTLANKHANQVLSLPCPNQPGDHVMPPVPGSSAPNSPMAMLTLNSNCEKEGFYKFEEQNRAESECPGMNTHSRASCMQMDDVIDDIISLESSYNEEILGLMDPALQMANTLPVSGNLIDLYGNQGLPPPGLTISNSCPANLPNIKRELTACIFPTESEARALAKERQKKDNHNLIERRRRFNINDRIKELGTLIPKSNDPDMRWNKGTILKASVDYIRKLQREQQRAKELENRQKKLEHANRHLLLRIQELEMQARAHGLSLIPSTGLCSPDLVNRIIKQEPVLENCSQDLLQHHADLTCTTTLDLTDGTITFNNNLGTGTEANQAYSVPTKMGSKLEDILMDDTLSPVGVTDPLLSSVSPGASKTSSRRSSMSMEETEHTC
FBW7 activator: FBW7 E3 ligase activators, primary screen, biochemical, AlphaScreen, human; F-box/WD repeat-containing protein 7 (Homo sapiens), Q969H0; AlphaScreen FBW7–phospho-cyclin E peptide binding, activator screen; normalized activity (activation), % at 26.1 µM; hit rate 0.13% among 650,000; in the data active = normalized activity above about 1.9%;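 note: purified mutant Fbw7 with reduced substrate affinity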
TEAD-YAP block: TEAD-YAP interaction inhibition, primary screen, TEAD-YAP interaction inhibitor project, luminescence, HEK-TIYL cells. hit rate 1.4% among 640,000. inhibition, % at 9.12 µM. AID 1259422, 2018. TEAD-Gal4/YAP UAS-luciferase luminescence; in the data active = inhibition above about 32%;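 note: 0% = median of test compound wells and 100% = reference inhibitor wells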
* hit, by the source's call.

Cc1onc(-c2ccccc2)c1C(=O)NC1=NCCS1 was read as GPR151 activ 1, MITF primary 8, FBW7 activator 0 and TEAD-YAP block 4.
For COc1ccc(-c2nc3ncnc(NCc4cccc(C(F)(F)F)c4)c3[nH]2)cc1 the results were GPR151 activ -1, MITF primary 4, FBW7 activator 0 and TEAD-YAP block 46*.
`CCCNC(=O)c1cccc(N2CCC(N3CCOCC3)CC2)n1` gave GPR151 activ 1, MITF primary 13, FBW7 activator 0 and TEAD-YAP block 3.
`O=C(CCCc1nc(-c2ccc(Cl)cc2)no1)NC1CCCC1` gave GPR151 activ 1, MITF primary -11, FBW7 activator 0 and TEAD-YAP block 34*.
`COc1ccc(Cc2nnc(NCc3ccco3)[nH]c2=O)cc1` gave GPR151 activ 1, MITF primary 7, FBW7 activator 0 and TEAD-YAP block 58*.
Screening CCOc1ccc(-c2cc(C(=O)Nc3cc(=O)n(C)c(=O)n3C)c3ccccc3n2)cc1 returned GPR151 activ -2, MITF primary -26, FBW7 activator 0 and TEAD-YAP block 76*.
Screening Cc1cccc(-n2ncc3c(N4CCCCCC4)ncnc32)c1 returned GPR151 activ -5, MITF primary -4, FBW7 activator 0 and TEAD-YAP block 74*.
`Cc1c(C(=O)O)[nH]c2c1C(=O)CC(c1ccc(Cl)cc1)C2` (stereo unspecified) gave GPR151 activ -1, MITF primary -7, FBW7 activator 0 and TEAD-YAP block -2.
`C=CCn1c(=NC(=O)C2=COCCO2)sc2cc(Br)ccc21` gave GPR151 activ -2, MITF primary 7, FBW7 activator 0 and TEAD-YAP block -38.
`CCOC(=O)COc1ccc2c(=O)c(Oc3ccc(CC)cc3)coc2c1` gave GPR151 activ 0, MITF primary 12, FBW7 activator 0 and TEAD-YAP block 4.
CNC(=O)c1ncccc1Nc1cc(Nc2ccc3c(c2)CCC(=O)N3)ncc1C(F)(F)F was read as GPR151 activ 1, MITF primary -8, FBW7 activator 0 and TEAD-YAP block 35*.
`NC(=O)c1ccc(NC(=O)COC(=O)CN2C(=O)c3ccccc3C2=O)cc1` gave GPR151 activ 0, MITF primary 15, FBW7 activator 1 and TEAD-YAP block 19.
Screening O=c1c(-c2ccccc2)c(N2CCN(c3ccccc3F)CC2)c1=O returned GPR151 activ 0, MITF primary 2, FBW7 activator 0 and TEAD-YAP block -8.
`Cc1ccc(OCC(=O)NNC(=O)COc2ccc(Br)cc2C)c(C)c1` gave GPR151 activ 0, MITF primary 13, FBW7 activator 0 and TEAD-YAP block -9.
For COC1(C)N(c2ccc(C)cc2)CC(=Nc2ccc(C)cc2)N1c1ccc(C)cc1 (stereo unspecified) the results were GPR151 activ 1, MITF primary 9, FBW7 activator 0 and TEAD-YAP block 38*.
For CN(C)c1cccc2c1C(=O)c1ccccc1C2=O the results were GPR151 activ 2, MITF primary 55*, FBW7 activator -1 and TEAD-YAP block 2.
For COc1cccc2c1NC(c1ccc(C(=O)O)cc1)C1CC=CC21 (stereo unspecified) the results were GPR151 activ -2, MITF primary 71*, FBW7 activator -1 and TEAD-YAP block 11.
For Cc1cc(Nc2ccc(F)c(F)c2)n2ncnc2n1 the results were GPR151 activ -1, MITF primary 17, FBW7 activator 1 and TEAD-YAP block 2.
Screening c1ccc(CNc2nc(Nc3cnccn3)nc3c2ncn3-c2ccsc2)cc1 returned GPR151 activ -1, MITF primary -4, FBW7 activator 0 and TEAD-YAP block 14.
Cc1ccc(C(=O)N/C(=C/c2ccc(Cl)cc2)C(=O)NCCO)cc1 was read as GPR151 activ -1, MITF primary 5, FBW7 activator 0 and TEAD-YAP block 0.
Screening CCc1ccccc1Nc1nc(N)nc(Cn2nnc(-c3ccccc3)n2)n1 returned GPR151 activ 0, MITF primary 12, FBW7 activator 0 and TEAD-YAP block 39*.
`CCCNc1nc(-c2ccc(N3CCOCC3)nc2)nc2cc(OC)c(OC)cc12` gave GPR151 activ 0, MITF primary 10, FBW7 activator 0 and TEAD-YAP block -1.
`Cc1ccc(S(=O)(=O)N2c3ccc(C)cc3-c3ccccc3S2(=O)=O)cc1` gave GPR151 activ 3, MITF primary -3, FBW7 activator 0 and TEAD-YAP block 50*.
`COC(=O)c1cc(S(=O)(=O)NCc2cccnc2)c[nH]1` gave GPR151 activ -3, MITF primary 1, FBW7 activator 0 and TEAD-YAP block 0.
`Cc1ccc(S(=O)(=O)Cc2ccc(C(=O)N3CCN(c4ccccc4)CC3)o2)cc1` gave GPR151 activ 0, MITF primary 16, FBW7 activator 0 and TEAD-YAP block 40*.
For CCOc1ccc(NC(=O)C2C3C=CC4(O3)C2C(=O)N(CCOC)C4C(=O)NC2CCCCC2C)cc1 (stereo unspecified) the results were GPR151 activ 0, MITF primary 5, FBW7 activator 0 and TEAD-YAP block 10.
For Cc1ccccc1C(=O)Nc1ccc(-c2nc3ccc(NC(=O)c4ccccc4C)cc3[nH]2)cc1 the results were GPR151 activ 1, MITF primary 11, FBW7 activator 0 and TEAD-YAP block 76*.
Screening Nc1c(C(=O)Nc2ccc([N+](=O)[O-])cc2)sc2nc3c(cc12)CCCC3 returned GPR151 activ 0, MITF primary -2, FBW7 activator 0 and TEAD-YAP block -2.
For CNC(=O)c1ccccc1Nc1cc(NC(=O)Cc2cccs2)ncc1C(F)(F)F the results were GPR151 activ -1, MITF primary 8, FBW7 activator 0 and TEAD-YAP block 74*.
CC1=C(C(=O)OCCOc2ccccc2)C(c2cccc(O)c2)C2=C(CC(C)(C)CC2=O)N1 (stereo unspecified) was read as GPR151 activ 0, MITF primary -10, FBW7 activator 0 and TEAD-YAP block -2.
COC(=O)C1=C(N)Oc2cc(C)n(CC3CCCO3)c(=O)c2C1c1ccc(Cl)cc1 (stereo unspecified) was read as GPR151 activ -1, MITF primary -21, FBW7 activator 2.3* and TEAD-YAP block 1.
CC1(C)CC(=O)N(CC(=O)N2CCCCCC2)c2ccccc2S1 was read as GPR151 activ 4, MITF primary 5, FBW7 activator 0 and TEAD-YAP block -4.
`CCN(CC)CCn1c(-c2ccc(Cl)cc2)cn2c3ccccc3nc12` gave GPR151 activ -1, MITF primary 3, FBW7 activator 0 and TEAD-YAP block 10.
